The source made the active and inactive calls.
What was measured:
[1] = anti-His antibody binders, primary screen, artefact control for SMM control protein annotation, biochemical, small-molecule microarray, 635 nm fluorescence (AID 1128); settings: anti-His Alexa647 antibody binding, higher = more signal;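 further: score merges feature fluorescence with signal-to-noise for each printed compound spot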
[2] = tested on: Human papillomavirus type 1a E7 protein (residues 1-88); test: HPV1a E7 small-molecule binders, primary screen, biochemical, small-molecule microarray, residues 1-88, 635 nm (AID 1129); settings: small-molecule microarray binding, fluorescence 635 nm; higher = more signal
[3] = molecular target: Focal adhesion kinase 1 (Homo sapiens) (UniProt Q05397); test: small-molecule microarray binders of FAK, primary screen, biochemical, 635/667 nm fluorescence, BSA, DTT (AID 1130); settings: PTK2 binding, 635 nm fluorescence, higher = more signal;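 further: composite of spot emission at 667 nm and signal to noise over triplicate slides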
Focal adhesion kinase 1 (Homo sapiens), sequence (Q05397 whole entry, looked up): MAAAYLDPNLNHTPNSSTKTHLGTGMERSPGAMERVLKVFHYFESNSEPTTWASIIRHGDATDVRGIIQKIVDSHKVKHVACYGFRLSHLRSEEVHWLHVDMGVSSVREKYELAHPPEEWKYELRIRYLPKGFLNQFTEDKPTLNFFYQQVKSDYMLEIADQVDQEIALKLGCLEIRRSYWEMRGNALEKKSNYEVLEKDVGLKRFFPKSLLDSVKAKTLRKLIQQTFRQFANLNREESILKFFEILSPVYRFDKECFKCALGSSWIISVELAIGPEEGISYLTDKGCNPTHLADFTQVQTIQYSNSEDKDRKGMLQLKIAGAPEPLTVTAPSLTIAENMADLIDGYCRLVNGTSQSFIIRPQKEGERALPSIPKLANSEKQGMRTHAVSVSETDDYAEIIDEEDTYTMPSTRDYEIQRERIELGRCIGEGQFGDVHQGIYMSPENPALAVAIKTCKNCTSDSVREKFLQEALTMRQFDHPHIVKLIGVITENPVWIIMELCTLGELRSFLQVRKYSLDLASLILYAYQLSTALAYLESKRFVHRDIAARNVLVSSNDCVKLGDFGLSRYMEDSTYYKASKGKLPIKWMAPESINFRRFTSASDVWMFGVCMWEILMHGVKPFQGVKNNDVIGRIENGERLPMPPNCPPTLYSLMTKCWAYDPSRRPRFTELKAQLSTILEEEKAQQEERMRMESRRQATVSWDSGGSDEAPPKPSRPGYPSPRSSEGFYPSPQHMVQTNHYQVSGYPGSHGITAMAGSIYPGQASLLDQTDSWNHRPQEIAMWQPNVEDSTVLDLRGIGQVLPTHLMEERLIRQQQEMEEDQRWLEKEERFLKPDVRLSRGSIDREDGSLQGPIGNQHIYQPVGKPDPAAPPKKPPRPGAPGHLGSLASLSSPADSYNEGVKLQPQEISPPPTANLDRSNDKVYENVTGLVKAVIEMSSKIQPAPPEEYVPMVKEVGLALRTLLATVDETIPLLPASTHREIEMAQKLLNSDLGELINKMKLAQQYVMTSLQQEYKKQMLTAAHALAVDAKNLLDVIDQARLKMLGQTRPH

[4] = tested on: Fibrinogen (Alexa647-labelled); test: fibrinogen binders on compound microarrays, profiling panel, artefact control for SMM control-protein annotation, biochemical, small-molecule microarray, 635/667 nm fluorescence (AID 1131); settings: fibrinogen-A647 binding fluorescence, higher = more signal;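 further: z-score merges 667 nm fluorescence with per-spot signal-to-noise over triplicate slides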
[5] = molecular target: Follistatin (Homo sapiens) (UniProt P19883); test: follistatin binders on small-molecule microarrays, primary screen, biochemical, small-molecule microarray, 635/667 nm fluorescence (AID 1132); settings: FST binding, 635 nm fluorescence, higher = more signal
Follistatin (Homo sapiens), sequence (P19883 whole entry, looked up): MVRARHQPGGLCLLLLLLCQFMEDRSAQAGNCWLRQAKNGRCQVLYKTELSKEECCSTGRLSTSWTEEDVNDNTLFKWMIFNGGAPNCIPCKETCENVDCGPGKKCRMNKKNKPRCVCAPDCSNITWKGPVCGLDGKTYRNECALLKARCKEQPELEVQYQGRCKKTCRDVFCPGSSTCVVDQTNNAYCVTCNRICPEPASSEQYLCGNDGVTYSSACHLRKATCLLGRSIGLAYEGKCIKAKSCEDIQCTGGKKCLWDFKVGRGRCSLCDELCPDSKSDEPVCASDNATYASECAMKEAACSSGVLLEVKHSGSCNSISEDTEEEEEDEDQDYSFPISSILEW

[6] = molecular target: Fibroblast growth factor 2 (Homo sapiens) (UniProt P09038); test: FGF2 binders on small-molecule microarrays, primary screen, biochemical, small-molecule microarray, 635/667 nm fluorescence (AID 1133); settings: small-molecule microarray binding, FGF2, fluorescence 635/667; higher = more signal
Fibroblast growth factor 2 (Homo sapiens), sequence (P09038 whole entry, looked up): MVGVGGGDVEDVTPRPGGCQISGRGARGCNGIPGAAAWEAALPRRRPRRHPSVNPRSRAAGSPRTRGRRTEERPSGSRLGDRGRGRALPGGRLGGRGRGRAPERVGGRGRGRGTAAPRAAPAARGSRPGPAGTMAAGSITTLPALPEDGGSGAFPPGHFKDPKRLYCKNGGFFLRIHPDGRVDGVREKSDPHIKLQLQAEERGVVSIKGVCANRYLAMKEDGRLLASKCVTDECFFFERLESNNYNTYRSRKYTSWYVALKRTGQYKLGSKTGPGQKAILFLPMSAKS

[7] = mitochondrial membrane potential change in A549 cells, profiling panel, cell-based, JC-1 fluorescence, basal, 24 h, 100 nL (AID 1138); settings: higher = more signal;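 further: A549 lung adenocarcinoma cells under basal conditions with no added stimulus; test concentration not given here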
[8] = tested on: Lefty1; test: Lefty1 binders on small-molecule microarrays, primary screen, biochemical, small-molecule microarray, 635/667 nm fluorescence (AID 1139); settings: small-molecule microarray binding, fluorescence 635/667; higher = more signal
[9] = tested on: wheat germ agglutinin (Triticum aestivum), Alexa647-labelled; test: wheat germ agglutinin binders on compound microarrays, profiling panel, artefact control for SMM control-protein annotation, biochemical, small-molecule microarray, 635/667 nm fluorescence (AID 1140); settings: WGA-A647 binding, 635 nm fluorescence, higher = more signal;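 further: score merges 667 nm feature emission with signal to noise over triplicate slides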
[10] = molecular target: Luciferin 4-monooxygenase (Photinus pyralis) (UniProt P08659); test: firefly luciferase enzyme inhibitors, primary screen, biochemical, luminescence, purified enzyme, 2006 set (AID 1141); settings: SteadyGlo luminescence, 30 min, higher = more signal, called active from +8 up or from −8 down;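 further: cell-free assay with purified firefly luciferase at 100 ng per well in PBS; test concentration not given here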
Luciferin 4-monooxygenase (Photinus pyralis), sequence (P08659 whole entry, looked up): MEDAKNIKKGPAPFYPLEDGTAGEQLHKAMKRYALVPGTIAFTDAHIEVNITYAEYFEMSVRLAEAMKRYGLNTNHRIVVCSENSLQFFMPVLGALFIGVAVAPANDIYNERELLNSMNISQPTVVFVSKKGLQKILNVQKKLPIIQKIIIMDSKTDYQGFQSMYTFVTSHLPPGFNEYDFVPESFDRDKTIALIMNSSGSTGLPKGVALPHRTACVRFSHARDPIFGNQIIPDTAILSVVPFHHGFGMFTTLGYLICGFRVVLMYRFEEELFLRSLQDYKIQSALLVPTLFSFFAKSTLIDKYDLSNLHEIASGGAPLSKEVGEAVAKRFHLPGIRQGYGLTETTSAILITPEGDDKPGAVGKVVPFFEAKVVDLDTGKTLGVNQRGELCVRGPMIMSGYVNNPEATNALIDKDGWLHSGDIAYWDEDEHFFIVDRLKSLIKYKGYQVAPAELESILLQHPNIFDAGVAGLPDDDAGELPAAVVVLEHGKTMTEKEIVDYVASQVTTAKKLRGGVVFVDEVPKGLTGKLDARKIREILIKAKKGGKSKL

SMILES | composite z-score [1] | composite z-score [2] | composite z-score [3] | composite z-score [4] | composite z-score [5] | composite z-score [6] | z-score [7] | composite z-score [8] | composite z-score [9] | z-score [10]
[N-]=[N+]=NCc1ccccc1C[C@]1(C(N)=O)COC(c2ccc(OCCCO)cc2)=N1 | 0.0064 | 0.3 | -0.0367 | 0.389 | 1.24 | 0.261 | 0.564 | 0.299 | 0.821 | -2.06 (inactive)
COCC(=C=CC[C@@H](O)c1cccc(OCCO)c1)C[C@@H](O)c1ccccn1 | -0.252 | 0.467 | -0.32 | 0.263 | 0.868 | 0.392 | 1.53 | 1.24 | 0.0688 | -1.16 (inactive)
C=CCNC(=O)[C@@H]1[C@H]2C(=O)O[C@H](c3ccccc3)[C@H](c3ccccc3)N2[C@H](c2ccc(O)cc2)[C@@]12C(=O)N(C(=O)OCCOC)c1ccc(C#CCNC(N)=O)cc12 | 0.2 | 1.16 | 1.23 | 0.746 | 1.18 | 1.45 | -0.564 | 1.03 | 0.834 | -1.43 (inactive)
C=CC(=C)[C@H]1Oc2ccccc2S(=O)(=O)N2CCC[C@@H]12 | -0.133 | -0.492 | -0.139 | 0.224 | 0.434 | 0.0668 | 0.16 | 0.201 | 0.023 | -0.261 (inactive)
NCCCCCNC(=O)[C@@H]1C[C@@H]2C(=O)N[C@@H](Cc3ccccc3)C(=O)N2[C@@H]1c1ccc(O)cc1 | 1.85 | 0.958 | 0.255 | 0.89 | 1.28 | 0.871 | 0.972 | 0.865 | 0.86 | -0.365 (inactive)
O=C1O[C@@H](c2ccccc2)[C@@H](c2ccccc2)N2[C@@H](c3ccccc3OCCO)[C@]3(C(=O)Nc4ccccc43)[C@@H](C(=O)Nc3nc4ccccc4s3)[C@H]12 | 0.858 | 1.23 | 0.467 | 0.865 | 0.778 | 0.188 | -2 | 1.62 | 1.17 | -0.237 (inactive)
C=CCOC(=O)[C@@H]1[C@H]2C(=O)O[C@H](c3ccccc3)[C@H](c3ccccc3)N2[C@H](c2ccc(OCCOC(=O)[C@H]3C[C@H]4C(=O)N5CCC[C@H]5C(=O)N4[C@H]3c3ccc(O)cc3)cc2)[C@@]12C(=O)Nc1ccc(I)cc12 | 2.01 | 1.19 | 0.453 | 0.409 | 1.39 | 1.58 | -1.6 | 1.42 | 0.497 | -0.376 (inactive)
COc1ccc(C(O)C2C=CC3C(=O)N(Cc4ccccc4)C(=O)C3N2n2cnnc2)cc1OCc1ccccc1 (stereo not given) | -0.259 | 0.48 | 1.23 | 0.303 | 0.319 | -0.385 | -1.03 | 0.341 | 0.194 | 1.77 (inactive)
C=C(CCCC)/C(=C/C[C@@H](OC(C)=O)c1ccc(OCCO)cc1)c1cnc2ccccc2c1 | 1.42 | 0.974 | 0.153 | 0.539 | 1.12 | 0.502 | 1.49 | 0.856 | 0.773 | -1.81 (inactive)
COc1cc2c(cc1OC)CN(C(=O)[C@H]1[C@@H]3C(=O)O[C@@H](c4ccccc4)[C@@H](c4ccccc4)N3[C@@H](c3ccc(O)cc3)[C@]13C(=O)Nc1ccccc13)CC2 | 1.65 | 1.19 | 0.81 | 0.253 | 0.354 | 0.39 | -0.517 | 0.331 | 0.115 | -0.204 (inactive)
O=C1C[C@@](C(=O)NCC(F)(F)F)(c2ccc([N+](=O)[O-])cc2)[C@@H](c2ccc(CO)cc2I)N1C1CCCCC1 | 0.226 | 1.25 | 0.466 | 0.9 | 1.05 | 1.26 | 1.8 | 0.394 | 0.834 | 0.59 (inactive)
CCCC[C@@H]1C[C@H]1[C@@H](NC(=O)C(C)(C)C)c1ccc(C(F)(F)F)cc1 | 1.73 | 0.779 | 0.702 | -0.27 | -1.57 | -1.4 | -1.08 | -0.722 | -0.372 | -3.32 (inactive)
O=C(CS)NCCCCCCNC(=O)[C@@H]1C[C@@H]2C(=O)N[C@@H](Cc3ccccc3)C(=O)N2[C@@H]1c1cccc(OCCO)c1 | 3.09 | 1.23 | 0.385 | 0.54 | 1.33 | 1.76 | -0.714 | 0.823 | 0.1 | -1.09 (inactive)
CCN(CC)c1ccc(N2CC=CC34O[C@@H]5C=CCCOC(=O)C5[C@H]3C(=O)N(CCCCCCO)[C@@H]4C2=O)cc1 (stereo not given in full) | 1.43 | 0.321 | 0.899 | -1.15 | -0.372 | -0.551 | -0.115 | 0.0079 | 0.623 | -4.35 (inactive)
C=C[C@H](CO)NS(=O)(=O)c1ccc(Br)cc1 | 0.461 | 0.446 | 0.179 | 0.28 | 1.06 | 0.464 | 1.19 | 0.28 | 0.279 | -0.877 (inactive)
CC(C)N1C(=O)[C@@]2(Cc3ccccc31)c1ccccc1C(=O)N(Cc1ccccc1Cl)[C@H]2c1ccc(CO)cc1 | -0.145 | -1.3 | -0.236 | -2.02 | -1.17 | -0.468 | -0.176 | -0.391 | -0.0789 | 0.847 (inactive)
Cc1nc2cc(Br)ccc2c(=O)o1 | 0.302 | 0.628 | 0.201 | 0.0814 | 0.657 | -0.0519 | 0.0359 | 0.328 | 0.536 | 1.16 (inactive)

SMILES | composite z-score [1] | composite z-score [2] | composite z-score [3] | composite z-score [4] | composite z-score [5] | composite z-score [6] | z-score [7] | composite z-score [8] | composite z-score [9] | z-score [10]
CCCC[C@@H]1C[C@H]1[C@@H](NC(=O)c1ccco1)c1ccccc1C(F)(F)F | -0.422 | 0.0662 | 0.57 | 0.349 | 0.674 | -0.527 | -0.914 | -0.302 | 1.15 | 1.8 (inactive)
COC(=O)[C@@]1(Cc2ccc(OC)cc2)[C@H]2c3cc(C(=O)N4CCCC4)n(Cc4ccc(O)c(OC)c4)c3C[C@H]2CN1C(=O)c1ccccc1 | 2.89 | 0.926 | 0.264 | 0.724 | 0.379 | -0.1 | 1.44 | -0.304 | 1.11 | 1.62 (inactive)
COCCOC(=O)N1C(=O)[C@@]2(c3cc(C#CC4(O)CCCCCC4)ccc31)[C@H](c1ccccc1OCCO)N1[C@H](c3ccccc3)[C@H](c3ccccc3)OC(=O)[C@H]1[C@@H]2C(=O)N1CCN(c2ncccn2)CC1 | 0.701 | 1.05 | 0.782 | 0.662 | 1.19 | 0.846 | -1.13 | 0.702 | 0.764 | -1.04 (inactive)
CC1(C)C2C=C(C(O)C3C=CC4C(=O)NC(=O)C4N3Nc3ccc(Cl)cc3Cl)C[C@@H]1C2 (stereo not given in full) | 1.26 | 0.87 | -0.167 | 0.606 | 1.02 | -0.169 | -1.44 | 0.317 | 0.698 | 0.155 (inactive)
COc1ccc([Si](C)(C)[C@H]2[C@H](CC(=O)N3Cc4ccccc4C[C@H]3CO)O[C@@]3(C(=O)N(Cc4cccc(N5CCC5=O)c4)c4ccccc43)[C@@H]2C)cc1 | 0.322 | 1.19 | 0.527 | 0.135 | 1.33 | 1.47 | 0.526 | 1.22 | 0.107 | -0.796 (inactive)
C=C(C)[C@@H]1CC=C(C(O)C2C=CC3C(=O)N(c4ccccc4)C(=O)C3N2Nc2ccccc2)CC1 (stereo not given in full) | 0.858 | 1.24 | 0.0294 | 0.982 | 1.22 | 0.001 | -0.369 | 0.226 | 1.32 | -1.24 (inactive)
CCC[C@@H]1C[C@@]1(CCC)[C@@H](NS(=O)(=O)c1cccc2cccnc12)c1ccc(Cl)cc1 | 0.265 | 1.06 | 0.249 | 0.285 | 0.0155 | -1.68 | 2.3 | -0.605 | 0.701 | 0.19 (inactive)
CC(=O)NCCCC[C@@H]1NC(=O)[C@H]2C[C@@H](C(=O)NCCCCCCNC(=O)CS)[C@@H](c3ccc(O)cc3)N2C1=O | 2.48 | 0.432 | 0.458 | -0.397 | -0.409 | 0.141 | -1.08 | -0.712 | 0.485 | -0.644 (inactive)
COC(=O)[C@@]1(Cc2ccc(OC)cc2)[C@H]2c3cc(C(=O)N(C)C)n(CCc4ccccn4)c3C[C@H]2CN1C(=O)c1ccccc1 | 0.429 | 0.815 | 0.933 | -1.04 | 0.0679 | -0.162 | -0.267 | -0.919 | 0.698 | 1.49 (inactive)
CN1C(=O)C2C=CC(C(O)c3ccc([N+](=O)[O-])cc3)N(N3CCCCC3)C2C1=O (stereo not given) | 0.922 | 1.18 | 0.115 | 0.938 | 1.12 | 0.651 | -0.39 | -0.0977 | 0.913 | -0.661 (inactive)
C=C(CCCC)/C(=C/C[C@H](OC(C)=O)c1ccccc1OCCO)c1cc(C(=O)OC)ccc1OC | -0.33 | 0.0376 | -0.0155 | -0.438 | 0.0341 | -0.196 | 1.39 | 0.0742 | -0.4 | -0.687 (inactive)
O=C1O[C@@H](c2ccccc2)[C@@H](c2ccccc2)N2[C@@H](c3ccccc3OCCO)[C@]3(C(=O)Nc4ccc(C#CC5=CCCCC5)cc43)[C@@H](C(=O)N3CCCCCCC3)[C@H]12 | 1.53 | 1.32 | 3.35 | 0.487 | 1.48 | 0.095 | -0.489 | 1.63 | 1.64 | -1.16 (inactive)
COc1cc2c(cc1O)C(C1CC1)N(Cc1sc3ccccc3c1Cl)CC2 (stereo not given) | 1.53 | 0.87 | -0.0249 | 0.762 | 0.439 | 0.124 | -1.55 | -0.619 | 0.402 | -0.593 (inactive)
C=CCOC(=O)[C@H]1[C@@H]2C(=O)O[C@@H](c3ccccc3)[C@@H](c3ccccc3)N2[C@@H](c2ccc(OCCOC(=O)[C@H]3C[C@H]4C(=O)N[C@@H](CCCCN(C)C)C(=O)N4[C@H]3c3ccc(O)cc3)cc2)[C@]12C(=O)Nc1ccc(I)cc12 | 2.49 | 1.23 | 0.739 | 0.991 | 1.34 | 1.64 | -0.665 | 1.59 | 0.784 | 0.69 (inactive)
O=C(OCc1ccccc1)C1=CCC2c3[nH]c4ccccc4c3C(=O)C1N2S(=O)(=O)c1ccccc1[N+](=O)[O-] (stereo not given) | 1.28 | 1.26 | -0.134 | 0.906 | 1.11 | 0.491 | -2.71 | 0.5 | 0.743 | 0.895 (inactive)
CN(C)CCCCCCNC(=O)[C@@H]1C[C@@H]2C(=O)N[C@@H](Cc3ccccc3)C(=O)N2[C@@H]1c1ccc(O)cc1 | 2.45 | 1.23 | 0.303 | 0.493 | 1.44 | 1.63 | -1.06 | 1.67 | 0.715 | 0.205 (inactive)
